# Inconclusive results are not listed. Activity calls are given as the source filed them. Rule for the calls: active = hit-call score of the fitted dose curve at least 0.9, where 1 is the maximum; inconclusive = response in the unintended direction; inactive = score below 0.9.
# Assay: Tanguay_ZF_120hpf_TR_legacy: (Legacy) Oregon State University Tanguay Lab 120 Hour Post-fertilization zebrafish Assay for Touch Response (AID 2283667)
# Experimental: Tanguay_ZF_120hpf_legacy is a whole embryo, multiplexed endpoint assay using zebrafish larvae exposed for 120 hours post fertilization on a 96-well plate.Tanguay_ZF_120hpf_TR_legacy is one of one assay component(s) measured or calculated from the Tanguay_ZF_120hpf_legacy assay. It is designed to make measurements of zebrafish development as detected with brightfield microscopy of developing zebrafish embryos.Data from the assay component Tanguay_ZF_120hpf_TR_legacy was analyzed into 1 assay endpoints. This assay endpoint, Tanguay_ZF_120hpf_TR_legacy, was analyzed in the positive analysis fitting direction relative to DMSO as the negative control and baseline of activity. Using a type of morphology reporter, gain-of-signal activity can be used to understand changes in developmentals as they relate to the whole embryo. To generalize the intended target to other relatable targets, this assay endpoint is annotated to the zebrafish development intended target family, where the subfamily is embryonic functional response.
# Zebrafish husbandry: Tropical 5D wild-type adult zebrafish were housed in at an approximate density of 1000 per 100 gallon tank at the Sinnhuber Aquatic Research Laboratory, Oregon State University, Corvallis, OR. Each tank was kept at standard laboratory conditions of 28C on a 14-h light/10-h dark photoperiod in fish water consisting of reverse osmosis water supplemented with a commercially available salt (Instant Ocean). Spawning funnels were placed into the tanks the night prior, and embryos were collected and staged. […] Ten microliters of each row of dilution plate 2 was added to 2 exposure plates. The final DMSO concentration used was 0.64% (vol/vol). Thirty-two embryos were also exposed to 5uM trimethyltin chloride (positive control). Plates were sealed to prevent evaporation and foil covered to reduce light exposure and kept in a 28C incubator. Embryos were statically exposed until 120 hpf. At 24 hpf, embryos were assessed for photomotor response using a custom photomotor response analysis tool (PRAT) and for developmental toxicity endpoints (MO24: mortality at 24 hpf, DP: developmental progression, SM: spontaneous movement, and NC: notochord distortion). At 120 hpf, locomotor activity was measured using Viewpoint Zebralab and assessed for 18 endpoints. Zebrafish acquisition and analysis program (ZAAP), a custom program designed to inventory, acquire, and manage zebrafish data, was used to collect developmental endpoints as either present or absent (i.e., binary responses were recorded). If mortality occurred for an embryo (at either 24 or 120 hpf), the non-mortality endpoints were not measured.
Structure (SMILES),outcome,AC50
CCN(CC)CCNc1ccc(CNC=O)c2sc3ccc(OC)cc3c(=O)c12,inactive,
O=C(OCCOCCOC(=O)c1ccccc1)c1ccccc1,inactive,
c1ccc2cc3c(ccc4ccccc43)cc2c1,inactive,
Oc1cc2ccccc2c2ccccc12,,38.8 µM (active)
COCC(C)OCC(C)O (stereo not given),inactive,
OC1CCCCC1,inactive,
CN1CCC[C@H]1c1cccnc1,inactive,
CC1=C(/C=C/C(C)=C/C=C/C(C)=C/C(=O)O)C(C)(C)CCC1,,0.0914 µM (active)
O=[N+]([O-])c1ccc(O)cc1,inactive,
CN(C)C=O,inactive,
O=C(O)Cc1cc(I)c(Oc2cc(I)c(O)c(I)c2)c(I)c1,inactive,
CC#C[C@]1(O)CC[C@H]2[C@@H]3CCC4=CC(=O)CCC4=C3[C@@H](c3ccc(N(C)C)cc3)C[C@@]21C,,11.7 µM (active)
C=C(C)C(=O)OCCC(F)(F)C(F)(F)C(F)(F)C(F)(F)C(F)(F)C(F)(F)F,inactive,
CC(C)(C)CC(C)(C)c1ccc(O)c(-n2nc3ccccc3n2)c1,inactive,
CC(=O)NC1(c2cccc(F)c2)CCN(CC[C@@]2(c3ccc(Cl)c(Cl)c3)CN(c3ccccc3)C(=O)CO2)CC1,inactive,
Cc1oc(-c2ccccc2)nc1CCOc1ccc(C[C@H](Nc2ccccc2C(=O)c2ccccc2)C(=O)O)cc1,inactive,
OCCC(F)(F)C(F)(F)C(F)(F)C(F)(F)C(F)(F)C(F)(F)F,inactive,
Nc1cccc2c(N)cccc12,inactive,
c1ccc2c(c1)ccc1ccccc12,inactive,
CCCCCCCCC(=O)O,inactive,

Structure (SMILES),outcome,AC50
OCCC(F)(F)C(F)(F)C(F)(F)C(F)(F)C(F)(F)C(F)(F)C(F)(F)C(F)(F)F,inactive,
CCC(=C(c1ccc(O)cc1)c1ccc(OCCN(C)C)cc1)c1ccccc1,inactive,
CC(C)(C)c1ccc(O)c(C(C)(C)C)c1,inactive,
C#C[C@]1(O)CC[C@H]2[C@@H]3CCC4=CC(=O)CC[C@@H]4[C@H]3CC[C@@]21C,inactive,
CCc1nn(C2CCCCC2)c2cc(C3(C#N)CCC(C(=O)O)CC3)ccc12 (stereo not given),,2.48 µM (active)
CCCOC(=O)c1ccc(O)cc1,,41.5 µM (active)
O=c1c(-c2ccc(O)cc2)coc2cc(O)ccc12,inactive,
CC(=O)CC(C)(C)O,inactive,
OC1CCC(C2CCCCC2)CC1 (stereo not given),inactive,
CCCCCCCCCCCCc1ccccc1S(=O)(=O)O,inactive,
O=C(O)c1ccccc1C(c1ccc(O)cc1)c1ccc(O)cc1,inactive,
CCCCC(CC)COC(=O)CCCCC(=O)OCc1ccccc1 (stereo not given),inactive,
Cc1cc(C)c(O)c(C)c1,inactive,
CCCCC(CC)COC(=O)CCCCC(=O)OCC(CC)CCCC (stereo not given),inactive,
CC(O)CO (stereo not given),inactive,
NC(=O)N(O)[C@@H]1C=C[C@H](Oc2cccc(Oc3ccc(F)cc3)c2)C1,inactive,
CCc1ccc(CCOc2ccc(CC3SC(=O)NC3=O)cc2)nc1 (stereo not given),inactive,
CCCCCCCCCCCCCCCS(=O)(=O)Oc1ccccc1,inactive,
CC(C)(C)c1cc(C(C)(C)C)c(O)c(C(C)(C)C)c1,inactive,
c1ccc2c(c1)Cc1ccccc1-2,inactive,

# Source: PubChem BioAssay (EPA / NIEHS)
